Test results taken from PubChem BioAssay AID1159580 (chemical genetic matrix, 2015).
The whole screen tested about 5,500 compounds, of which about 2,000 (36%) were called active. Not shown: some 18% with an inconclusive outcome. No stated cut-off is given here; in the data, active means normalized growth mostly below about 0.91 (no sharp cut-off); inconclusive means no clear call, values can overlap the other calls; inactive means mostly above about 0.92. Some of the results follow.

Assay: chemical genetic growth profiling, strain panel (AID 1159580);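 further: tested at 20 µM; growth read once vehicle control cultures reached saturation at 30 °C; 1 = growth at the plate median or of vehicle wells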
Conditions: S. cerevisiae deletion strains, growth OD

Measured: normalized growth

C/C=C(/C)C(=O)OC1CCC2(C)C3CCC4C5(O)CC(O)C6(O)C(CN7CC(C)CCC7C6(C)O)C5(O)CC42OC13O (configuration not stated)
active: locus YBR021W, strain FUR4, stronger effect = lower value 0.747 | locus YER167W, strain BCK2, stronger effect = lower value 0.852 | locus YJR043C, strain POL32, stronger effect = lower value 0.845 | locus YKR001C, strain vps1, stronger effect = lower value 0.821 | locus YLR262C, strain YPT6 (second series), stronger effect = lower value 0.82 | locus YLR330W, strain CHS5, stronger effect = lower value 0.902 | locus YLR342W, strain FKS1 (second series), stronger effect = lower value 0.715 | locus YLR418C, strain cdc73, stronger effect = lower value 0.705 | locus YNL307C, strain MCK1, stronger effect = lower value 0.83 | locus YOR184W, strain ser1, stronger effect = lower value 0.815
inactive: locus YAL021C, strain ccr4, stronger effect = lower value 0.955 | locus YAL026C, strain drs2, stronger effect = lower value 0.954 | locus YAL030W, strain snc1, stronger effect = lower value 1.01 | locus YBL061C, strain skt5, stronger effect = lower value 1.01 | locus YBR009C, strain hhf1, stronger effect = lower value 0.951 | locus YBR023C, strain chs3, stronger effect = lower value 0.992 | locus YBR171W, strain sec66, stronger effect = lower value 0.968 | locus YBR229C, strain ROT2, stronger effect = lower value 0.97 | locus YBR231C, strain swc5, stronger effect = lower value 0.991 | locus YBR279W, strain paf1, stronger effect = lower value 0.99 | locus YCL011C, strain gbp2, stronger effect = lower value 0.993 | locus YCL016C, strain dcc1, stronger effect = lower value 1.01 | locus YCL029C, strain bik1, stronger effect = lower value 0.979 | locus YCL069W, strain vba3, stronger effect = lower value 0.971 | locus YCR088W, strain abp1, stronger effect = lower value 0.993 | locus YDL005C, strain med2, stronger effect = lower value 1.01 | locus YDL035C, strain GPR1, stronger effect = lower value 0.922 | locus YDL040C, strain nat1, stronger effect = lower value 0.994 | locus YDL074C, strain BRE1, stronger effect = lower value 0.844 | locus YDL101C, strain DUN1, stronger effect = lower value 0.95 | locus YDL185W, strain tfp1, stronger effect = lower value 0.994 | locus YDL192W, strain arf1, stronger effect = lower value 0.96 | locus YDR001C, strain nth1, stronger effect = lower value 0.995 | locus YDR069C, strain doa4, stronger effect = lower value 1.01 | locus YDR101C, strain arx1, stronger effect = lower value 0.955 | locus YDR137W, strain rgp1, stronger effect = lower value 0.857 | locus YDR150W, strain NUM1, stronger effect = lower value 0.986 | locus YDR159W, strain sac3, stronger effect = lower value 0.974 | locus YDR162C, strain NBP2, stronger effect = lower value 0.942 | locus YDR195W, strain ref2 1.04 | locus YDR297W, strain sur2, stronger effect = lower value 0.982 | locus YDR318W, strain mcm21, stronger effect = lower value 0.964 | locus YDR334W, strain swr1, stronger effect = lower value 0.977 | locus YDR335W, strain msn5, stronger effect = lower value 0.999 | locus YDR388W, stronger effect = lower value 0.953 | locus YDR392W, strain spt3, stronger effect = lower value 0.95 | locus YDR502C, strain sam2, stronger effect = lower value 0.937 | locus YEL003W, strain gim4, stronger effect = lower value 0.993 | locus YEL037C, strain rad23, stronger effect = lower value 0.984 | locus YEL061C, strain CIN8 (second series), stronger effect = lower value 0.981 | locus YEL061C, strain CIN8, stronger effect = lower value 0.961 | locus YER015W, strain faa2, stronger effect = lower value 0.999 | locus YER016W, strain bim1, stronger effect = lower value 1.07 | locus YER110C, stronger effect = lower value 0.963 | locus YER111C, strain swi4, stronger effect = lower value 0.995 | locus YER155C, strain BEM2 (second series), stronger effect = lower value 0.969 | locus YER155C, strain BEM2, stronger effect = lower value 0.966 | locus YFR010W, strain ubp6, stronger effect = lower value 0.969 | locus YGL078C, strain dbp3, stronger effect = lower value 0.989 | locus YGL086W, strain mad1, stronger effect = lower value 0.953 | locus YGL167C, strain pmr1, stronger effect = lower value 0.996 | locus YGL173C, strain kem1, stronger effect = lower value 0.998 | locus YGL227W, strain vid30, stronger effect = lower value 1 | locus YGL240W, strain doc1, stronger effect = lower value 0.988 | locus YGL248W, strain PDE1, stronger effect = lower value 0.928 | locus YGL253W, strain hxk2, stronger effect = lower value 1 | locus YGR135W, strain pre9, stronger effect = lower value 0.928 | locus YGR252W, strain gcn5, stronger effect = lower value 0.789 | locus YHR013C, strain ard1, stronger effect = lower value 0.995 | locus YHR027C, strain rpn1, stronger effect = lower value 1 | locus YHR030C, strain SLT2, stronger effect = lower value 0.982 | locus YHR079C, strain IRE1 (second series), stronger effect = lower value 0.972 | locus YHR094C, strain hxt1, stronger effect = lower value 0.971 | locus YHR129C, strain ARP1, stronger effect = lower value 0.955 | locus YHR142W, strain chs7, stronger effect = lower value 0.974 | locus YHR200W, strain rpn10, stronger effect = lower value 0.973 | locus YIL066C, strain RNR3, stronger effect = lower value 0.885 | locus YIL073C, strain SPO22, stronger effect = lower value 0.924 | locus YIL125W, strain kgd1, stronger effect = lower value 0.976 | locus YIR030C, strain dcg1, stronger effect = lower value 0.978 | locus YJL092W, strain hpr5, stronger effect = lower value 1 | locus YJL095W, strain BCK1 (second series), stronger effect = lower value 1 | locus YJL095W, strain BCK1, stronger effect = lower value 0.891 | locus YJL115W, strain asf1, stronger effect = lower value 0.985 | locus YJL129C, strain trk1, stronger effect = lower value 1 | locus YJL134W, strain LCB3, stronger effect = lower value 0.983 | locus YJL154C, strain vps35, stronger effect = lower value 0.989 | locus YJL164C, strain tpk1, stronger effect = lower value 0.996 | locus YJL166W, strain qcr8, stronger effect = lower value 0.994 | locus YJL168C, strain set2, stronger effect = lower value 0.976 | locus YJL187C, strain SWE1 (second series), stronger effect = lower value 0.943 | locus YKL009W, strain mrt4, stronger effect = lower value 0.987 | locus YKL068W, stronger effect = lower value 0.961 | locus YKL085W, strain MDH1 (second series), stronger effect = lower value 0.948 | locus YKL085W, strain MDH1, stronger effect = lower value 0.948 | locus YKL160W, strain elf1, stronger effect = lower value 1.02 | locus YKL190W, strain CNB1, stronger effect = lower value 0.979 | locus YKR026C, strain gcn3, stronger effect = lower value 0.988 | locus YKR091W, strain srl3, stronger effect = lower value 1.01 | locus YLL001W, strain dnm1, stronger effect = lower value 0.985 | locus YLL026W, stronger effect = lower value 1 | locus YLL041C, strain sdh2, stronger effect = lower value 0.991 | locus YLR027C, strain aat2, stronger effect = lower value 1 | locus YLR039C, strain RIC1, stronger effect = lower value 0.889 | locus YLR058C, strain SHM2, stronger effect = lower value 0.949 | locus YLR102C, strain apc9, stronger effect = lower value 0.972 | locus YLR221C, strain rsa3, stronger effect = lower value 0.968 | locus YLR258W, strain gsy2, stronger effect = lower value 0.998 | locus YLR262C, strain YPT6, stronger effect = lower value 1 | locus YLR268W, strain sec22, stronger effect = lower value 0.938 | locus YLR320W, strain mms22, stronger effect = lower value 0.959 | locus YLR342W, strain FKS1, stronger effect = lower value 1 | locus YLR357W, strain rsc2, stronger effect = lower value 1.02 | locus YLR370C, strain arc18, stronger effect = lower value 0.994 | locus YLR371W, strain rom2, stronger effect = lower value 0.985 | locus YLR384C, strain iki3, stronger effect = lower value 0.991 | locus YML016C, strain PPZ1, stronger effect = lower value 0.969 | locus YML032C, strain rad52, stronger effect = lower value 0.935 | locus YML120C, strain ndi1, stronger effect = lower value 0.997 | locus YML124C, strain tub3, stronger effect = lower value 0.97 | locus YMR058W, strain fet3, stronger effect = lower value 0.993 | locus YMR078C, strain ctf18, stronger effect = lower value 0.968 | locus YMR125W, strain sto1, stronger effect = lower value 0.991 | locus YMR129W, stronger effect = lower value 1 | locus YMR205C, strain PFK2, stronger effect = lower value 0.986 | locus YMR223W, strain ubp8, stronger effect = lower value 0.957 | locus YMR231W, strain pep5, stronger effect = lower value 1 | locus YMR263W, strain SAP30, stronger effect = lower value 0.943 | locus YMR307W, strain GAS1, stronger effect = lower value 0.626 | locus YNL067W, strain RPL9B, stronger effect = lower value 0.962 | locus YNL071W, strain lat1, stronger effect = lower value 0.98 | locus YNL209W, strain ssb2, stronger effect = lower value 0.997 | locus YNL233W, strain BNI4, stronger effect = lower value 0.908 | locus YNL248C, strain rpa49, stronger effect = lower value 0.973 | locus YNL250W, strain rad50, stronger effect = lower value 0.992 | locus YNL271C, strain bni1, stronger effect = lower value 0.996 | locus YNL298W, strain CLA4, stronger effect = lower value 0.967 | locus YNL322C, strain KRE1 (second series), stronger effect = lower value 1.03 | locus YNL322C, strain KRE1, stronger effect = lower value 0.947 | locus YNR049C, strain mso1, stronger effect = lower value 1.02 | locus YNR052C, strain pop2, stronger effect = lower value 1.02 | locus YOL006C, strain TOP1, stronger effect = lower value 0.627 | locus YOL012C, strain htz1 0.727 | locus YOL147C, strain pex11, stronger effect = lower value 0.96 | locus YOR001W, strain rrp6, stronger effect = lower value 0.937 | locus YOR061W, strain CKA2, stronger effect = lower value 0.975 | locus YOR069W, strain VPS5, stronger effect = lower value 0.981 | locus YOR070C, strain gyp1, stronger effect = lower value 0.987 | locus YOR080W, strain dia2, stronger effect = lower value 1 | locus YOR083W, strain WHI5, stronger effect = lower value 1.03 | locus YOR106W, strain vam3, stronger effect = lower value 1.02 | locus YOR136W, strain idh2, stronger effect = lower value 0.979 | locus YOR144C, strain elg1, stronger effect = lower value 0.963 | locus YOR265W, strain rbl2, stronger effect = lower value 0.984 | locus YOR270C, strain vph1, stronger effect = lower value 0.94 | locus YOR290C, strain snf2, stronger effect = lower value 1.03 | locus YOR316C, strain cot1, stronger effect = lower value 0.969 | locus YPL051W, strain arl3, stronger effect = lower value 1.02 | locus YPL055C, strain LGE1, stronger effect = lower value 0.877 | locus YPL078C, strain atp4, stronger effect = lower value 1.01 | locus YPL106C, strain sse1, stronger effect = lower value 1.01 | locus YPL240C, strain hsp82, stronger effect = lower value 0.988 | locus YPR119W, strain clb2, stronger effect = lower value 0.969 | locus YPR141C, strain kar3, stronger effect = lower value 0.978 | locus YPR163C, strain tif3, stronger effect = lower value 0.964 | locus YPR167C, strain met16, stronger effect = lower value 0.967 | strain wtn01, stronger effect = lower value 0.949
